Data on eight compounds can be found in PubChem BioAssay (Tox21).

The target in assay [1] is Thyrotropin receptor (Homo sapiens) (UniProt P16473). Kind of assay: qHTS assay to identify small molecule antagonists of the thyroid stimulating hormone receptor (TSHR) signaling pathway (AID 1259385; calls by dose curve; further: nearly all actives have a fitted effect of over 20% in size). In a few lines:
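TSHR-HEK293 cells were plated and held 18 h at 37C/5% CO2, then given compound plus Ro20-1724 and stimulated with TSH at 1.5 ng/mL final. After 30 min at room temperature, cAMP was detected with cAMP-d2/anti-cAMP-cryptate (1 h) by fluorescence.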
(In general: qHTS replaces the single test concentration by a dilution series.)

A short description of assay [2]: qHTS assay to identify small molecule agonists of the estrogen receptor alpha (ER-alpha) signaling pathway in the presence of an antagonist - cell viability counter screen (AID 1259386).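 Further: cells exposed to compounds for 22 h at 37 °C before the viability read; nearly all actives have a fitted effect of over 30% in size.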 Further: potency means the concentration at half of the fitted maximal effect. An outline of the steps: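 Using estrogen-depleted VM7Luc4E2 cells, the 15-concentration compound series was applied together with 10.0nM ICI-182,780 and incubated 22hr at 37C/5% CO2. Cell viability was then scored by CellTiter-Fluor.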

Assay [3] deals with Progesterone receptor (Homo sapiens) (UniProt P06401). As to the kind of experiment: qHTS assay to identify small molecule agonists of the progesterone receptor (PR) signaling pathway (AID 1346784; calls by dose curve; further: nearly all actives have a fitted effect of over 30% in size; further: potency means the concentration at half of the fitted maximal effect). An outline of the steps: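 Agonist mode, quantitative HTS format in a HEK 293T line expressing a UAS-controlled beta-lactamase reporter; 16 hr compound exposure at 37C in 2% charcoal-stripped FBS, then LiveBLAzer B/G FRET fluorescence.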
Progesterone receptor (Homo sapiens), sequence (P06401 whole entry, looked up): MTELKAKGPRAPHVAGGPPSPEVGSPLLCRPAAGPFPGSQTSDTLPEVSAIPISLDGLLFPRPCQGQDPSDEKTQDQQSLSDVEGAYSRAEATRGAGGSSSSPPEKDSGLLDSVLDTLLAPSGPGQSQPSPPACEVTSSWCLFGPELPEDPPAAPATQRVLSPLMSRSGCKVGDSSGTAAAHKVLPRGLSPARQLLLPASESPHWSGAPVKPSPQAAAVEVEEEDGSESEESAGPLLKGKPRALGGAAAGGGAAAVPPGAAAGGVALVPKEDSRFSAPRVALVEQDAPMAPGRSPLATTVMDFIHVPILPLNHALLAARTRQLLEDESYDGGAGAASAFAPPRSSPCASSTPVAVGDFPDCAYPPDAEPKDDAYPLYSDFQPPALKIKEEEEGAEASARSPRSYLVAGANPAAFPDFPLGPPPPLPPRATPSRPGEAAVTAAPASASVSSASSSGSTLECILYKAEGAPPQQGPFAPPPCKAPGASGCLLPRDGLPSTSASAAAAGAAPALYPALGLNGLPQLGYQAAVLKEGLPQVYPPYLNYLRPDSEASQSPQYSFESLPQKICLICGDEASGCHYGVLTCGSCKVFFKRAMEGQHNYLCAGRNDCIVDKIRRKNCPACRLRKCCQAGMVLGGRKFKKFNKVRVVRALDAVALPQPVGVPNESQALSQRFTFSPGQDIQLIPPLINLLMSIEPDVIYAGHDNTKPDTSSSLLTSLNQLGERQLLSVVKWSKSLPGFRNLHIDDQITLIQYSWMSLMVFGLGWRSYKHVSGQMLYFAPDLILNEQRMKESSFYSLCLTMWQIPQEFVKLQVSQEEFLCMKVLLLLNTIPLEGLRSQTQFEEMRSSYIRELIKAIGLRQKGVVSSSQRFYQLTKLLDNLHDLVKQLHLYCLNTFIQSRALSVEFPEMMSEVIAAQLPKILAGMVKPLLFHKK

Assay [4] shares this target. Kind of assay: qHTS assay to identify small molecule antagonists of the progesterone receptor (PR) signaling pathway (AID 1346795; active means well fitted inhibition curve with a large enough effect in the signal ratio in the repeat runs, not every such curve was filed as active; the % refers to the signal ratio). In a few lines: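 HEK293T PR-UAS-bla reporter cells in charcoal-stripped serum (2%) received compound after a 6 hr settling period, followed by R5020 agonist at 1 nM final; 16 hr incubation preceded the FRET substrate step and fluorescence measurement.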

Assay [5] can be described thus: qHTS assay to identify small molecule antagonists of the progesterone receptor (PR) signaling pathway - cell viability counter screen (AID 1346798). Further: series mostly up to about 92 µM; nearly all actives have a fitted effect of over 50% in size. In a few lines:
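Same-well multiplex: after 16 hr at 37C with compound and R5020 stimulation, HEK293T cells carrying a UAS-bla reporter received LiveBLAzer substrate (2 hr RT), then CellTiter-Glo (30 min RT) for luminescent viability.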

Assay [6] is described as follows: qHTS assay to identify small molecule antagonists of the TGF-beta/Smad signaling pathway - cell viability counter screen (AID 1346824). Further: nearly all actives have a fitted effect of over 50% in size. An outline of the steps: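 SBE-bla HEK 293T cells were plated overnight at 37 C, then given compounds in DMSO plus TGF-beta1 (added as 0.25 ng/mL solution) for 5 hr. After the bla read, CellTiter-Glo was added to the same wells and luminescence read after 30 min at room temperature.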

Assay [7] in a line: qHTS assay to identify small molecule agonists of the TGF-beta/Smad signaling pathway - cell viability counter screen (AID 1346829). Further: top concentration of the series differs between compounds; nearly all actives have a fitted effect of over 45% in size. An outline of the steps:
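Same-well cytotoxicity: CellTiter-Glo added after the 2 hr room-temperature beta-lactamase substrate step, luminescence measured 30 min later; cells had 5 hr of compound at 37 C.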

Assay [8] is described as follows: qHTS assay to identify small molecule agonists of the TGF-beta/Smad signaling pathway (AID 1346859; active means well fitted activation curve with a large enough effect in the signal ratio in the repeat runs, not every such curve was filed as active; the % refers to the signal ratio; further: series mostly up to about 77 µM). In a few lines: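 Smad-responsive beta-lactamase reporter cells (HEK 293T) received compounds from DMSO stocks after overnight attachment, were incubated 5 hr, then treated 2 hr with FRET substrate before dual-emission fluorescence measurement (405 nm excitation).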

The target in assay [9] is Thyrotropin-releasing hormone receptor (Homo sapiens) (UniProt P34981). As to the kind of experiment: qHTS assay to identify small molecule antagonists of the thyrotropin-releasing hormone receptor (TRHR) signaling pathway (AID 1346877; active means well fitted inhibition curve with a large enough effect in the repeat runs, not every such curve was filed as active; further: series mostly up to about 51 µM). In a few lines:
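Calcium signal in dye-loaded TRHR/HEK293 cells; compounds added 5 min before TRH (1 nM final); fluorescence monitored 3 min at 1 s steps.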

For assay [10] the target is unchanged. As to the kind of experiment: qHTS assay to identify small molecule agonists of the thyrotropin-releasing hormone receptor (TRHR) signaling pathway (AID 1346891; calls by dose curve;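 further: HEK293 cells expressing TRHR with calcium dye readout; series mostly up to about 58 µM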). In a few lines:
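Agonist-mode calcium mobilisation screen: TRHR-transfected HEK293 cells cultured overnight (18 h), dye-loaded for 2 h at 37 °C, exposed to compounds, and monitored by fluorescence for 3 min.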

Assay [11] is described as follows: Caspase-3/7 induction in HepG2 cells by small molecules, qHTS assay (AID 1346978). Further: nearly all actives have a fitted effect of over 15% in size. Further: potency means the concentration at half of the fitted maximal effect. An outline of the steps: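 Wild-type HepG2 cells (2,000/well) were settled 5 h at 37 C, 5% CO2, then exposed to compounds in DMSO for 17 h. Caspase-3/7 activity was read by luminescence 30 min after adding Caspase-Glo 3/7 reagent at room temperature.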
A short description of assay [12]: Caspase-3/7 induction in CHO-K1 cells by small molecules, qHTS cell viability counter screen (AID 1346979). Further: nearly all actives have a fitted effect of over 35% in size. Further: potency means the concentration at half of the fitted maximal effect. An outline of the steps:
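In the same wells as the caspase read, viability of compound-treated wild-type CHO-K1 cells was assessed using CellTiter-Fluor, added after 16hr at 37C and measured by fluorescence following 1hr further incubation.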

The nature of assay [13]: Caspase-3/7 induction in CHO-K1 cells by small molecules, qHTS assay (AID 1346980). Further: nearly all actives have a fitted effect of over 15% in size. In a few lines: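 Wild-type cells were seeded at 1,500 per well and settled 5 hr at 37 C, 5% CO2, then exposed to DMSO-dissolved compounds for 17 hr. Caspase-Glo 3/7 reagent was added, and luminescence was read after 30min at room temperature.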
Assay [14] concerns the target Nuclear receptor subfamily 1 group I member 2 (Homo sapiens) (UniProt O75469). As to the kind of experiment: Human pregnane X receptor (PXR) small molecule agonists, qHTS assay (AID 1346982). Further: nearly all actives have a fitted effect of over 35% in size. Further: potency means the concentration at half of the fitted maximal effect. An outline of the steps: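 Tox21 qHTS; PXR-Luc HepG2; compounds pinned from DMSO; 24 hr, 37 C; ONE-Glo luciferase detection, 30 min room temperature.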
For assay [15] the target is unchanged. Kind of assay: CYP3A4 induction through human pregnane X receptor (PXR) by small molecules, qHTS assay (AID 1346984). Further: nearly all actives have a fitted effect of over 40% in size. An outline of the steps: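 Cells (DPX-2; HepG2 with PXR element plus CYP3A4-promoter luciferase) settled 5hr, then were treated 24hr at 37C. A 3hr, 3uM-final Luciferin-IPA step preceded luminescence measurement with One-Glo.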
Assay [16] shares this target. Kind of assay: Human pregnane X receptor (PXR) activation by small molecules, qHTS assay (AID 1346985). Further: nearly all actives have a fitted effect of over 40% in size. In a few lines: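 DPX-2 cells (HepG2 co-transfected with a PXR response element and a CYP3A4-promoter luciferase construct) were seeded at 2,000 per well, rested 5 hr at 37C, then exposed to DMSO-dissolved compounds for 24 hr. Activation was read as luciferase luminescence.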

Assay [17] concerns the target Cytochrome P450 2D6 (Homo sapiens) (UniProt P10635). Kind of assay: Cytochrome P450 Family 2 Subfamily D Member 6 (CYP2D6) small molecule antagonists: luciferase reporter qHTS assay (AID 1671196). Further: nearly all actives have a fitted effect of over 50% in size. Further: potency means the concentration at half of the fitted maximal effect. An outline of the steps: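 Room-temperature luminescent CYP2D6 activity assay: compound preincubated 10 min with enzyme–substrate mix, NADPH-initiated reaction 1 h, detection reagent 20 min before reading.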
For orientation: A reporter such as luciferase makes a cellular process visible.

A short description of assay [18]: qHTS assay to identify small molecule agonists of the progesterone receptor (PR) signaling pathway - cell viability counter screen (AID 1346799; calls by dose curve; further: nearly all actives have a fitted effect of over 45% in size; further: potency means the concentration at half of the fitted maximal effect). An outline of the steps:
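Counter screen for cytotoxicity: compound-treated PR-UAS-bla HEK293T cells (16 hr, 37C, 5% CO2) were assayed with CellTiter-Glo, luminescence measured after 30 min at room temperature.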

Assay [19] is described as follows: Human pregnane X receptor (PXR) small molecule agonists, qHTS cell viability counter screen (AID 1346977). Further: nearly all actives have a fitted effect of over 50% in size. Further: potency means the concentration at half of the fitted maximal effect. In a few lines:
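Measures live-cell protease fluorescence (CellTiter-Fluor) in PXR-Luc HepG2 cells treated 24hr with compounds at 37C. Cells had 5hr to attach before pin transfer of DMSO solutions.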

Assay [20] in a line: Caspase-3/7 induction in HepG2 cells by small molecules, qHTS cell viability counter screen (AID 1346981). Further: nearly all actives have a fitted effect of over 30% in size. Further: potency means the concentration at half of the fitted maximal effect. An outline of the steps: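 After a 5-hr attachment period at 37 C and 5% CO2, wild-type HepG2 cells received compounds in DMSO. Sixteen hours later CellTiter-Fluor was dispensed and the fluorescent signal quantified after a further hour.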

Structures are written as SMILES. Values joined by “and” are separate entries in the source; they are usually repeats but may differ in a detail not shown here. Equal entries are not always repeated. Results filed as inconclusive are left out. Where a structure was tested more than once in an assay, its records may differ in their call. Active and inactive are the calls of the source. Unless noted, the call rests on the fitted dose curve; in most records, active means well fitted curve in the direction sought with a large enough effect in the repeat runs; inconclusive means weak or mixed curves; inactive means no such curve, though single readings can be large; an effect the other way counts as inactive or inconclusive.

Thyrotropin receptor (Homo sapiens), sequence (P16473 whole entry, looked up): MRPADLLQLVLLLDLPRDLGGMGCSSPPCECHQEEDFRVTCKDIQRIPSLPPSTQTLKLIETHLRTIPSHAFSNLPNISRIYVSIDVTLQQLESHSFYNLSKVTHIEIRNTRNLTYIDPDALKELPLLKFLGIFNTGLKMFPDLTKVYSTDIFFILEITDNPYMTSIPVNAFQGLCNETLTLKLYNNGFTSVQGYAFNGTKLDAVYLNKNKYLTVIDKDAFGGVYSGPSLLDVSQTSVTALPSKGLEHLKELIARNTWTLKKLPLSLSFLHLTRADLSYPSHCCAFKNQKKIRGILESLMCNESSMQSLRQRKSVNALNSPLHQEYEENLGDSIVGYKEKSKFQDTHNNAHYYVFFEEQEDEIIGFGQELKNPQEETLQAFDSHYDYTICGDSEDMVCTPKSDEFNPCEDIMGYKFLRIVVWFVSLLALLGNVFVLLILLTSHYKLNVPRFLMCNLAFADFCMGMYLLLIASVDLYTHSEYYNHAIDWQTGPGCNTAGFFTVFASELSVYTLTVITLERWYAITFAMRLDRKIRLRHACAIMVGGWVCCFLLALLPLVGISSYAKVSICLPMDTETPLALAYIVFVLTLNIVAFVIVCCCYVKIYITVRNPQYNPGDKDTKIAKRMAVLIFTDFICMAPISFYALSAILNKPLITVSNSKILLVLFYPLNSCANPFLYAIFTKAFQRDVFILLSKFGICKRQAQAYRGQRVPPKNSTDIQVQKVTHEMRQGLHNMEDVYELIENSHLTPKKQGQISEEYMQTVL
Nuclear receptor subfamily 1 group I member 2 (Homo sapiens), sequence (O75469 whole entry, looked up): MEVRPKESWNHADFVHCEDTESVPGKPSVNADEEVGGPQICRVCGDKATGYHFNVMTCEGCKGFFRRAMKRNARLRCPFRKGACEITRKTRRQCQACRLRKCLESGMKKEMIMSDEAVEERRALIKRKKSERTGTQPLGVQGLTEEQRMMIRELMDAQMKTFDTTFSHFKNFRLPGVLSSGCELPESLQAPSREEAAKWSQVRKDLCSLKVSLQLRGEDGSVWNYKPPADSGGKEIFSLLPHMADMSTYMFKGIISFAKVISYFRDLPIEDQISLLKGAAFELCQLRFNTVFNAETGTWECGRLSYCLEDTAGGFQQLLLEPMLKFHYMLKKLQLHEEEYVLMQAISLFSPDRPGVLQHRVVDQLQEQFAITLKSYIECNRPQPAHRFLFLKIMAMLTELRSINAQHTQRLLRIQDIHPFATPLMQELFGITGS
Cytochrome P450 2D6 (Homo sapiens), sequence (P10635 whole entry, looked up): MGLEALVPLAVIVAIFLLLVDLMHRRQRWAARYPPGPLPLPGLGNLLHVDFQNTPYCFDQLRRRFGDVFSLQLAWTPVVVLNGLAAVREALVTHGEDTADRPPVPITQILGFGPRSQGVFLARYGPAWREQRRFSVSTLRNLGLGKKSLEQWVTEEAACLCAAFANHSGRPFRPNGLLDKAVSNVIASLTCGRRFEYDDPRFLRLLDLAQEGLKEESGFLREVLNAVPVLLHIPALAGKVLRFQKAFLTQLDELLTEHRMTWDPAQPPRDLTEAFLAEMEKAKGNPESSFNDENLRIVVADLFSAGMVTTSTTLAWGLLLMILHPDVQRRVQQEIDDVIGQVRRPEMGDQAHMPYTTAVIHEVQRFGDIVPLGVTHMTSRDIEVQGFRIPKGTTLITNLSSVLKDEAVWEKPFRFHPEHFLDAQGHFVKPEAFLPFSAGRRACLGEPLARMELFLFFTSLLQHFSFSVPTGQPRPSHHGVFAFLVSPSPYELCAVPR
Thyrotropin-releasing hormone receptor (Homo sapiens), sequence (P34981 whole entry, looked up): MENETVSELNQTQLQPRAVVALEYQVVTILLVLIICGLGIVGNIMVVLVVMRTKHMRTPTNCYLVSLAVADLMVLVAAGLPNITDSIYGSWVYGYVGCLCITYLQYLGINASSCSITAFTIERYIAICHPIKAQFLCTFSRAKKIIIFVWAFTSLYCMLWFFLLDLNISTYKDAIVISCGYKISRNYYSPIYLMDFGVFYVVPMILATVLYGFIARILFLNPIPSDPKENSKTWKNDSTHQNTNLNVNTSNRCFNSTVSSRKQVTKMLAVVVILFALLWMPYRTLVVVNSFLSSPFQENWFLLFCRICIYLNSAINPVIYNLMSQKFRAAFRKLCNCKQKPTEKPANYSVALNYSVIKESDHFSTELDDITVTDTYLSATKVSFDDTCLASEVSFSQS

With `CCCCCCCC(=O)OCC(O)CO` (stereo not given), the compound was called inactive in assay [1], in [8], in assay [9] and in assay [13]. Moreover, the Potency result in assay [2], in assay [3], in assay [4], in assay [5], in assay [6] and in assay [7] was “inactive” in each case. For the same compound, the Potency entry in assay [10], in assay [11], in [12], in assay [14], in [15] and in assay [16] was “inactive” in each case. Further, the Potency in [17] is 39.9 µM (active).

As for `Oc1cccc(O)c1`, the result in assay [1], in assay [8] and in assay [13] was inactive. In addition, the Potency result in assay [2], in assay [3], in assay [4], in assay [18], in [6] and in assay [7] was “inactive” throughout. In addition, the Potency entry in assay [19], in [12], in assay [15], in [16] and in assay [17] was “inactive” in each case. Further, the Potency is 42 µM (active) and inactive in [11]; 47.1 µM (active) and inactive in assay [14].

Regarding `CC(=O)Oc1ccccc1C(=O)O`, the outcome in assay [1], in assay [8] and in [13] was inactive. Besides, the Potency entry in assay [2], in [3], in assay [4], in assay [18], in assay [6] and in assay [7] was “inactive” in each case. Besides, the Potency entry in assay [11], in [12], in assay [14] and in [17] was “inactive” throughout.

Consider `O=C(O)Cc1cccc2ccccc12`, for which the compound was classed as inactive in assay [1], in [8], in [9] and in assay [13]. In addition, the Potency result in assay [2], in assay [4], in [6], in [7], in [10] and in [19] was “inactive” each time. For the same compound, the Potency result in [11], in assay [14], in [15] and in assay [16] was “inactive” each time. Also, the Potency entry was “inactive and 1.37 µM (active)” in assay [3]; “inactive and 21.7 µM (active)” in assay [18]; “inactive and 6.33 µM (active)” in [17].

Turning to `COc1cc(C=O)ccc1O`, the compound was classed as inactive in [1], in assay [8], in assay [9] and in assay [13]. Moreover, the Potency result in [2], in assay [3], in assay [4], in assay [5], in [6] and in assay [7] was “inactive” in each case. The Potency result in [10], in assay [11], in assay [12], in [14] and in [17] was “inactive” in each case.

For the compound `COc1ccccc1NC(=O)CC(C)=O`, the compound was classed as inactive in assay [1], in assay [8], in assay [9] and in [13]. The Potency result in assay [2], in [3], in assay [4], in assay [18], in assay [6] and in assay [7] was “inactive” in each case. For the same compound, the Potency result in assay [10], in [11], in assay [12], in [20] and in [17] was “inactive” in each case. Besides, in assay [14], the Potency was 61.1 µM (active).

Regarding `Cc1cccc2ccccc12`, the compound was classed as inactive in assay [1], in [8], in assay [9] and in [13]. Further, the Potency result in [2], in [3], in assay [4], in [18], in assay [6] and in assay [7] was “inactive” each time. In addition, the Potency entry in assay [10], in assay [19], in assay [11], in [12], in [14] and in [17] was “inactive” throughout.

On to `CO[C@H]1C=CO[C@@]2(C)Oc3c(C)c(O)c4c(O)c(c(/C=N/N5CCN(C)CC5)c(O)c4c3C2=O)NC(=O)/C(C)=C\C=C[C@H](C)[C@H](O)[C@@H](C)[C@@H](O)[C@@H](C)[C@H](OC(C)=O)[C@@H]1C`, for which the compound was classed as inactive in [1], in [8], in assay [9] and in assay [13]. The Potency is 27.4 µM (active) and 31 µM (active) and 23.7 µM (active) in [2]; 35.5 µM (active) and 19.6 µM (active) and 23.7 µM (active) in [19]; 30.8 µM (active) and 34.8 µM (active) and 26.6 µM (active) in assay [12]; 27.4 µM (active) and 34.8 µM (active) and 23.7 µM (active) in [20]. In addition, the Potency result in assay [3], in assay [4], in assay [6], in [7], in [10] and in [11] was “inactive” throughout. In addition, in assay [17], the Potency entry is “inactive”.
